In the supplement of paper PMC12282887:
± gives the standard deviation of the averaged measurements.

Experiments:
Experiment in all cases: promoter activity interaction Z-score (Lux/OD deviation from empty-vector control); higher = stronger promoter induction by the compound
[1] = system: E. coli BW25113 acrABp lux reporter
How it was run: (§1)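 Low-copy luxCDABE promoter reporters were carried by E. coli BW25113, either wild type or lacking one of three genes, grown in 40 µl LB Lennox in 384-well plates at 37°C. Each compound was run at four 1:2 dilutions in biological duplicates, with OD600 and luminescence read every 30 min for 12 h. Integration used 0–8 h for wild type and 1–9 h for deletion strains, and wells under 10% of the median growth value were removed. Luminescence normalised to growth was fitted against a control, and the Z-transformed residual is the score.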

[2] = system: E. coli BW25113 micFp lux reporter
How it was run: as §1

[3] = system: E. coli BW25113 ompFp lux reporter
How it was run: as §1

[4] = system: E. coli BW25113 robp lux reporter
How it was run: as §1

[5] = system: E. coli BW25113 soxSp lux reporter
How it was run: as §1

[6] = system: E. coli BW25113 tolCp lux reporter
How it was run: as §1

[7] = 20 µg/ml, genetic background: wild type
[8] = 20 µg/ml, genetic background: ΔmarA
[9] = 20 µg/ml, genetic background: Δrob
[10] = 20 µg/ml, genetic background: ΔsoxS
[11] = 39.9 µg/ml, genetic background: wild type
[12] = 39.9 µg/ml, genetic background: ΔmarA
[13] = 39.9 µg/ml, genetic background: Δrob
[14] = 39.9 µg/ml, genetic background: ΔsoxS
[15] = 79.8 µg/ml, genetic background: wild type
[16] = 79.8 µg/ml, genetic background: ΔmarA
[17] = 79.8 µg/ml, genetic background: Δrob
[18] = 79.8 µg/ml, genetic background: ΔsoxS
[19] = 159.6 µg/ml, genetic background: wild type
[20] = 159.6 µg/ml, genetic background: ΔmarA
[21] = 159.6 µg/ml, genetic background: Δrob
[22] = 159.6 µg/ml, genetic background: ΔsoxS

NC[C@H](O)c1ccc(O)c(O)c1 [Noradrenalin]
promoter activity interaction Z-score [1, 7]: 0.191 ± 0.043
promoter activity interaction Z-score [1, 8]: 0.362 ± 0.59
promoter activity interaction Z-score [1, 9]: 0.47 ± 0.3
promoter activity interaction Z-score [1, 10]: 0.122 ± 0.4
promoter activity interaction Z-score [1, 11]: 0.0636 ± 0.28
promoter activity interaction Z-score [1, 12]: 0.359 ± 0.28
promoter activity interaction Z-score [1, 13]: 0.344 ± 0.66
promoter activity interaction Z-score [1, 14]: 0.23 ± 0.37
promoter activity interaction Z-score [1, 15]: 0.335 ± 0.023
promoter activity interaction Z-score [1, 16]: -0.978 ± 0.27
promoter activity interaction Z-score [1, 17]: 0.541 ± 0.3
promoter activity interaction Z-score [1, 18]: 0.0112 ± 0.031
promoter activity interaction Z-score [1, 19]: 0.208 ± 0.26
promoter activity interaction Z-score [1, 20]: 0.422 ± 0.39
promoter activity interaction Z-score [1, 21]: 0.664 ± 0.6
promoter activity interaction Z-score [1, 22]: 0.626 ± 0.16
promoter activity interaction Z-score [2, 7]: -0.0178 ± 0.045
promoter activity interaction Z-score [2, 8]: 0.0504 ± 0.056
promoter activity interaction Z-score [2, 9]: -0.0409 ± 0.027
promoter activity interaction Z-score [2, 10]: 0.0398 ± 0.17
promoter activity interaction Z-score [2, 11]: -0.101 ± 0.2
promoter activity interaction Z-score [2, 12]: -0.00878 ± 0.065
promoter activity interaction Z-score [2, 13]: -0.0156 ± 0.16
promoter activity interaction Z-score [2, 14]: -0.114 ± 0.0037
promoter activity interaction Z-score [2, 15]: 0.00145 ± 0.18
promoter activity interaction Z-score [2, 16]: -0.0653 ± 0.027
promoter activity interaction Z-score [2, 17]: -0.14 ± 0.2
promoter activity interaction Z-score [2, 18]: 0.0484 ± 0.0015
promoter activity interaction Z-score [2, 19]: -0.129 ± 0.14
promoter activity interaction Z-score [2, 20]: -0.17 ± 0.03
promoter activity interaction Z-score [2, 21]: -0.105 ± 0.047
promoter activity interaction Z-score [2, 22]: -0.0781 ± 0.094
promoter activity interaction Z-score [3, 7]: 0.507 ± 0.061
promoter activity interaction Z-score [3, 8]: 0.708 ± 0.42
promoter activity interaction Z-score [3, 9]: 0.59 ± 0.074
promoter activity interaction Z-score [3, 10]: 0.138 ± 0.1
promoter activity interaction Z-score [3, 11]: 0.854 ± 0.025
promoter activity interaction Z-score [3, 12]: 0.48 ± 0.12
promoter activity interaction Z-score [3, 13]: 0.602 ± 0.42
promoter activity interaction Z-score [3, 14]: 0.403 ± 0.22
promoter activity interaction Z-score [3, 15]: 0.895 ± 0.33
promoter activity interaction Z-score [3, 16]: 0.0373 ± 0.12
promoter activity interaction Z-score [3, 17]: 0.307 ± 0.14
promoter activity interaction Z-score [3, 18]: 0.13 ± 0.09
promoter activity interaction Z-score [3, 19]: 1.01 ± 0.25
promoter activity interaction Z-score [3, 20]: 0.851 ± 0.14
promoter activity interaction Z-score [3, 21]: 0.476 ± 1.1
promoter activity interaction Z-score [3, 22]: 1.13 ± 0.2
promoter activity interaction Z-score [4, 7]: 0.547 ± 0.64
promoter activity interaction Z-score [4, 8]: 0.384 ± 0.1
promoter activity interaction Z-score [4, 9]: 0.384 ± 0.47
promoter activity interaction Z-score [4, 10]: 1.12 ± 0.86
promoter activity interaction Z-score [4, 11]: 0.762 ± 0.056
promoter activity interaction Z-score [4, 12]: 1.14 ± 0.33
promoter activity interaction Z-score [4, 13]: 0.129 ± 0.011
promoter activity interaction Z-score [4, 14]: 0.395 ± 0.56
promoter activity interaction Z-score [4, 15]: 0.33 ± 0.14
promoter activity interaction Z-score [4, 16]: -0.159 ± 0.14
promoter activity interaction Z-score [4, 17]: -0.0403 ± 0.17
promoter activity interaction Z-score [4, 18]: 0.042 ± 0.74
promoter activity interaction Z-score [4, 19]: 0.223 ± 0.48
promoter activity interaction Z-score [4, 20]: -0.276 ± 0.24
promoter activity interaction Z-score [4, 21]: -0.36 ± 0.58
promoter activity interaction Z-score [4, 22]: -0.182 ± 0.36
promoter activity interaction Z-score [5, 7]: -0.0849 ± 0.038
promoter activity interaction Z-score [5, 8]: -0.0801 ± 0.073
promoter activity interaction Z-score [5, 9]: -0.113 ± 0.058
promoter activity interaction Z-score [5, 10]: 0.0191 ± 0.33
promoter activity interaction Z-score [5, 11]: 0.0167 ± 0.12
promoter activity interaction Z-score [5, 12]: -0.0796 ± 0.033
promoter activity interaction Z-score [5, 13]: -0.0193 ± 0.2
promoter activity interaction Z-score [5, 14]: 0.0258 ± 0.27
promoter activity interaction Z-score [5, 15]: -0.0633 ± 0.035
promoter activity interaction Z-score [5, 16]: -0.258 ± 0.028
promoter activity interaction Z-score [5, 17]: -0.159 ± 0.19
promoter activity interaction Z-score [5, 18]: -0.00763 ± 0.11
promoter activity interaction Z-score [5, 19]: -0.154 ± 0.0074
promoter activity interaction Z-score [5, 20]: -0.357 ± 0.097
promoter activity interaction Z-score [5, 21]: -0.388 ± 0.16
promoter activity interaction Z-score [5, 22]: -0.0342 ± 0.11
promoter activity interaction Z-score [6, 7]: 0.0786 ± 0.23
promoter activity interaction Z-score [6, 8]: 0.206 ± 1.2
promoter activity interaction Z-score [6, 9]: -0.339 ± 0.25
promoter activity interaction Z-score [6, 10]: -0.485 ± 0.31
promoter activity interaction Z-score [6, 11]: -0.478 ± 0.28
promoter activity interaction Z-score [6, 12]: 0.198 ± 0.13
promoter activity interaction Z-score [6, 13]: -0.000984 ± 1.4
promoter activity interaction Z-score [6, 14]: -0.431 ± 0.54
promoter activity interaction Z-score [6, 15]: 0.0142 ± 0.56
promoter activity interaction Z-score [6, 16]: -0.267 ± 0.49
promoter activity interaction Z-score [6, 17]: 0.254 ± 0.35
promoter activity interaction Z-score [6, 18]: -0.273 ± 0.31
promoter activity interaction Z-score [6, 19]: -0.957 ± 1.4
promoter activity interaction Z-score [6, 20]: -0.659 ± 0.07
promoter activity interaction Z-score [6, 21]: -0.565 ± 0.4
promoter activity interaction Z-score [6, 22]: -0.633 ± 0.011
